# Test results reported in PubChem BioAssay AID652094 (National Center for Advancing Translational Sciences (NCATS), 2013).
# The source made the active and inactive calls.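 Rule for the calls: active = lower glucosylceramide lipid buildup in Gaucher patient macrophages after compound treatment; inactive = the rest.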
# Experiment: Extended Characterization of Activators of N370S glucocerebrosidase as a Potential Chaperone Treatment of Gaucher Disease: Quantification of GlcCer accumulation in Gaucher macrophages
# Conditions: Gaucher patient macrophages, GlcCer-BODIPY accumulation fluorescence
# From the text: Glucocerebrosidase (GCase) catalyzes the hydrolysis of beta-glucocerebroside (GC) to glucose and ceramide in lysosomes. Mutations in the glucocerebrosidase gene result in Gaucher disease, an autosomal recessive lysosomal storage disorder. Many of the mutations encountered in patients with Gaucher disease are missense alterations that may cause misfolding, decreased stability and/or mistrafficking of this lysosomal protein. […] These inhibitors include iminosugar analogs and other inhibitors that were discovered as part of previous work. However, the enhancement of enzyme activity by the chaperone action of an enzyme inhibitor must be balanced against the direct inhibition of the enzyme. […] In this extended characterization of our probe, we have further characterized the activity of probes in relevant models of Gaucher disease. This assay attempts to quantitate GC concentration in patient-derived macrophages following compound incubation. NIH Chemical Genomics Center [NCGC] NIH Molecular Libraries Probe Production Centers Network [MLPCN] […]
# In order to quantify macrophage GlcCer accumulation, erythrocyte ghosts were labeled with N-[11- (dipyrrometheneboron difluoride) undecanoyl]-D-Glucosyl-beta1-1'-D-erythro-sphingosine (C11 TopFluor Glucosyl Ceramide) (Avanti Polar Lipid) for 30 min at 37 degrees C and fluorescence measured at 495/503 nm on a Victor 1420 multi-label counter (PerkinElmer).
row,Structure (SMILES),outcome
1,C#Cc1ccc(NC(=O)c2cnn3c(C)cc(C)nc23)cc1,active; decreased
